The results in this text go back to PubChem BioAssay (Tox21).

Where “and” joins values, the source holds several entries; their conditions need not be identical. Equal values may be shown once. Inconclusive results are not listed. The source holds several records for some structures; these can differ, active in one and inactive in another. Calls of active or inactive are those of the source. The call rests on the fitted dose curve; in most records, active means well fitted inhibition curve with a large enough effect in the repeat runs; inconclusive means weak or mixed curves; inactive means no such curve, though single readings can be large or run the other way.
On the % scale 0 is the no-effect control and ±100 the full control effect; potency means the concentration at half of the fitted maximal effect.

Cytochrome P450 1A2 (Homo sapiens), sequence (P05177 whole entry, looked up): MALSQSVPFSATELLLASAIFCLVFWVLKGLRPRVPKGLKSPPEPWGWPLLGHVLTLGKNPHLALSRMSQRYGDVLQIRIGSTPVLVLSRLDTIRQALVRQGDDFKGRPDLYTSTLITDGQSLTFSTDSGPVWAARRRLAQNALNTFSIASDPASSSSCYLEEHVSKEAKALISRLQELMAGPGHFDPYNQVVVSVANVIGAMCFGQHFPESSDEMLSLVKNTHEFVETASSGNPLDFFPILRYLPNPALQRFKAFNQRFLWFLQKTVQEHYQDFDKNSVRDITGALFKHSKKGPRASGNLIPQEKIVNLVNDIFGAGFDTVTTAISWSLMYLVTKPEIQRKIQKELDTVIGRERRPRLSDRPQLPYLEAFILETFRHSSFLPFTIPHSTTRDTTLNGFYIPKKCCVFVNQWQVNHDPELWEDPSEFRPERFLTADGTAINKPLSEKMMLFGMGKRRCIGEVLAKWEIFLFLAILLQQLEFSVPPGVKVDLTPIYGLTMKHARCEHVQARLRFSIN

This experiment has as its target Cytochrome P450 1A2 (Homo sapiens) (UniProt P05177). The experiment in a line: Cytochrome P450 Family 1 Subfamily A Member 2 (CYP1A2) small molecule antagonists: luciferase reporter qHTS assay (AID 1671199). Further: nearly all actives have a fitted effect of over 50% in size. The conditions noted are these: P450-Glo CYP1A2 enzyme, luciferin luminescence, 1 h; series mostly up to 115 µM; activity change, negative = inhibition: at the top concentration. The source says:
National Center for Advancing Translational Sciences [NCATS]
U.S. Environmental Protection Agency [EPA]
National Institutes of Environmental Health Sciences [NIEHS]
National Toxicology Program [NTP]
U.S. Food and Drug Administration [FDA]
Cytochrome P450 (CYP) enzymes are membrane-bound hemeproteins that play a key role in metabolism of drugs and xenobiotics. Evaluation of the effect of chemicals on CYP isozymes is useful to minimize the adverse drug reactions and toxicities in drug development process. Tox21 chemicals were tested for their effect on CYP enzyme activities by using P450-Glo (TM) screening systems (Promega Corporation, Madison, WI). These systems provide a luminescent method containing proluciferin substrates and are converted to luciferin products by CYP isozymes. The luciferin products formed are detected with a luciferin detection reagent, and the amount of light produced is proportional to CYP activity. P450-Glo (TM) CYP1A2 screening system (Catalog. No. V9770) was used to detect the compounds that interfere in CYP1A2 activity. The positive control compound used for CYP1A2 assay is furafylline (Sigma-Aldrich, St. Louis, MO).
Tox21 Assay Protocol Summary:
Two ul of enzyme-substrate mix was dispensed into medium binding white/solid 1536-well plates (Greiner Bio-One North America Inc., Monroe, NC) using a BioRaptr Flying Reagent Dispenser (FRD, Beckman Coulter, Brea, CA). Compounds dissolved in DMSO and positive control (furafyllline) were transferred to the assay plates at 23 nl using a Pintool station (Wako, San Diego, CA). The assay plates were incubated at room temperature for 10 min. Then 2 ul of NADPH regeneration solution was added to each well of the assay plates using an FRD and incubated at room temperature for 1 h. The reaction was stopped by adding 4 ul of detection reagent using an FRD and after 20 min incubation at room temperature the luminescence signal was measured using a ViewLux plate reader (Perkin Elmer, Shelton, CT). Data were expressed as relative luminescence units.
As to `CCC(C)(C)c1ccc(O)cc1`, the “activity change, negative = inhibition” value is -22% [at 53 µM] (inactive).

Regarding `Cc1cc(C)cc(C)c1`, the Potency result was “inactive”.

For `O=[N+]([O-])c1cccc2ccccc12`, the Potency is 3.17 µM (active) and 3.99 µM (active).

Consider `CCCCCCOC(=O)c1ccccc1C(=O)OCCCCCC`, for which the Potency is 22.9 µM (active) and 10 µM (active).

Regarding `CCCCC(CC)COC(=O)c1ccc(C(=O)OCC(CC)CCCC)c(C(=O)OCC(CC)CCCC)c1` (stereo not given), the “activity change, negative = inhibition” value was -25.6% (inactive).

In the case of `COP(=O)(OC)OC`, the Potency was 35.9 µM (active) and inactive.

Turning to `c1ccc(NNc2ccccc2)cc1`, the Potency is 32 µM (active) and 12.6 µM (active).

On to `CCCCCc1cc(O)cc(O)c1`, for which the Potency is 17.9 µM (active) and 35.6 µM (active).

With `CCOc1cc(C=O)ccc1O`, the Potency was 40 µM (active) and 39.9 µM (active).

In the case of `C=C(C)C(=O)OCC1CO1` (stereo not given), the Potency entry was “inactive”.

Take `O=C1C=CC(=O)C=C1`: the Potency was 40.1 µM (active).

Turning to `CCCCCCCCC(=O)NCc1ccc(O)c(OC)c1`, the Potency is 31.7 µM (active) and 27.5 µM (active).

On to `CC(C)NC(C)C`, for which the “activity change, negative = inhibition” value is -20.6% [at 53 µM] (inactive).

For the molecule `COP(=S)(OC)Oc1ccc([N+](=O)[O-])cc1`, the Potency was 7.11 µM (active) and 2 µM (active).

As for `CCN(CC)C(=O)SCc1ccc(Cl)cc1`, the Potency is 13 µM (active) and 15.9 µM (active).

As for `Oc1cc(Cl)c(Cl)cc1Cl`, the Potency is 22.3 µM (active) and 20 µM (active) and 22.4 µM (active).

On to `Cc1ccccc1[N+](=O)[O-]`, for which the Potency result is “inactive”.

For `CCN(CC)C(=O)/C(Cl)=C(\C)OP(=O)(OC)OC`, the Potency result was “inactive and 39.9 µM (active)”.

Regarding `CCC(CC)Nc1c([N+](=O)[O-])cc(C)c(C)c1[N+](=O)[O-]`, the Potency was 28.6 µM (active) and 17.8 µM (active).

Consider `Cc1c(COC(=O)[C@@H]2[C@H](/C=C(\Cl)C(F)(F)F)C2(C)C)cccc1-c1ccccc1`, for which the “activity change, negative = inhibition” value is -23.4% (inactive).

Consider `NNC(N)=S`, for which the Potency was 20.8 µM (active) and 31.7 µM (active).

On to `Clc1nc(Cl)nc(Cl)n1`, for which the “activity change, negative = inhibition” value was -6.93% (inactive).

With `Cc1ccc(OP(=O)(Oc2ccc(C)cc2)Oc2ccc(C)cc2)cc1`, the Potency was 7.09 µM (active) and 7.1 µM (active).

Turning to `CC1(C)C(C=C(Cl)Cl)C1C(=O)OC(C#N)c1cccc(Oc2ccccc2)c1` (stereo not given), the “activity change, negative = inhibition” value is -16.5% [at 53 µM] (inactive).

Consider `O=P(Oc1ccccc1)(Oc1ccccc1)Oc1ccccc1`, for which the Potency is 9.98 µM (active) and 11.2 µM (active).

As to `CCN(CC)N=O`, the “activity change, negative = inhibition” value is -4.25% (inactive).

On to `Oc1cc(Cl)ccc1Oc1ccc(Cl)cc1Cl`, for which the Potency was 30.1 µM (active) and 17.4 µM (active).

Consider `N#CC(Br)Br`, for which the Potency entry is “inactive”.

Regarding `CC(C)=CC1C(C(=O)OCc2coc(Cc3ccccc3)c2)C1(C)C` (stereo not given), the Potency was 28.2 µM (active).

On to `CCC(C)(c1ccc(O)cc1)c1ccc(O)cc1`, for which the “activity change, negative = inhibition” value was -15.5% (inactive).

In the case of `CC(C)(c1cc(Cl)c(O)c(Cl)c1)c1cc(Cl)c(O)c(Cl)c1`, the Potency result is “inactive”.

On to `c1ccc(-c2cccc(-c3ccccc3)c2)cc1`, for which the Potency is 5.7 µM (active) and 5.64 µM (active).

On to `C=C(C)[C@H]1Cc2c(ccc3c2O[C@@H]2COc4cc(OC)c(OC)cc4[C@@H]2C3=O)O1`, for which the “activity change, negative = inhibition” value is -1.2% [at 53 µM] (inactive).

With `Nc1ccc(Cl)cc1N`, the Potency is 11.7 µM (active) and 10.9 µM (active).

As for `CCN(N=O)C(N)=O`, the Potency entry was “inactive”.

Take `CNC(=O)N(C)c1nnc(C(C)(C)C)s1`: the Potency is 39.9 µM (active).

For `CCC(C)c1ccc(O)cc1` (stereo not given), the Potency is 35.9 µM (active) and 31.7 µM (active).

As to `N#CCCCl`, the Potency result is “inactive”.

On to `Oc1cc(Cl)ccc1Cl`, for which the Potency is 36.6 µM (active) and 31.7 µM (active).

In the case of `Nc1ccc(Cl)c(Cl)c1`, the Potency was 40.9 µM (active) and 35.6 µM (active).
